Results filed as inconclusive are left out. Calls of active or inactive are those of the source. The calls were made as follows: active = hit-call score of the fitted dose curve at least 0.9, where 1 is the maximum; inconclusive = response in the unintended direction; inactive = score below 0.9.

The target of the test is human Serotonin Receptor 5-HT7 Agonism, HTR7 (gene 3363) (UniProt P34969). In words: ERF_FR_GPCR_hHTR7: Eurofins (ERF) G Protein-Coupled Receptor (GPCR) Radioligand Binding LeadHunter Assay for human Serotonin Receptor 5-HT7 Agonism. The procedure: ERF_FR_GPCR_hHTR7 is a biochemical, single-readout assay that uses extracted gene-proteins in a cell-free assay. Measurements were taken 2 hour after chemical dosing in a 96-well plate. See 5-HT7 Human Serotonin GPCR Binding (Agonist Radioligand) Assay, Cerep.ERF_FR_GPCR_hHTR7 is an assay component calculated from the ERF_FR_GPCR_hHTR7 assay. It is designed to measure radioligand binding using a type of binding reporter as detected by scintillation counting with radiometry technology.Data from the assay component ERF_FR_GPCR_hHTR7 was analyzed at the assay endpoint, ERF_FR_GPCR_hHTR7, in the positive analysis fitting direction relative to DMSO as the negative control and baseline of activity. Using a type of binding reporter, gain-of-signal activity can be used to understand changes in binding as they relate to gene HTR7. To generalize the intended target to other relatable targets, this assay endpoint is annotated to the gpcr intended target family, where the subfamily is serotonin.
Chain of human Serotonin Receptor 5-HT7 Agonism, HTR7 (gene 3363) (P34969 whole entry, looked up): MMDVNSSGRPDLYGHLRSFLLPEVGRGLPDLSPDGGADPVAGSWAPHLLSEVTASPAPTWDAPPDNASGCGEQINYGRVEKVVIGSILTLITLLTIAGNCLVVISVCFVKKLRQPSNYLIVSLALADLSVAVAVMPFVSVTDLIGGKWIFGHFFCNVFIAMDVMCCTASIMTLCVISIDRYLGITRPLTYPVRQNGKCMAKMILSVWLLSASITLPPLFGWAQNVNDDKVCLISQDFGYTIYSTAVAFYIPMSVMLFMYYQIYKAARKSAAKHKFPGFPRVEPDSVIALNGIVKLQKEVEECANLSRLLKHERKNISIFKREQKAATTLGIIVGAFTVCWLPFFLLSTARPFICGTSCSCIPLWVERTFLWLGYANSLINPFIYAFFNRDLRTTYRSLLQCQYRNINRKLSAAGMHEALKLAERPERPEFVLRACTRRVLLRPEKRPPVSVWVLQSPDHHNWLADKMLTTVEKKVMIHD
Human cells are incubated for 120 minutes at room tempreture with [3H]LSD ligand (2.3 nM) and serotonin as control inhibitor. Test Sample Requirements: Minimum for 1) Screen: 60 ul of 10 mM stock -OR- 1 mg (pre-weighed) for 10 uM final testing. 2) Dose Response: 90 ul of 10 mM stock -OR- 1 mg (pre-weighed) for a top concentration at 10 uM.
For `O=C(/C=C/c1ccc(O)cc1)CC(=O)/C=C/c1ccc(O)cc1`, the AC50 was 1750 nM (active).

In general, AC50 refers to the concentration giving half of the maximal activity seen.

Values taken from PubChem BioAssay AID2284182 (EPA ToxCast).
